Screening data (PubChem)
FAS-TE inh: FAS thioesterase (human) inhibition; AID 602261; inhibition, % at 15 µM; recombinant FAS-TE, OMFH fluorogenic substrate, fluorescence endpoint; 360,000 compounds, 0.67% hits;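 active = compounds whose normalised, plate-corrected inhibition of enzyme fluorescence in the single-dose primary screen is 50% or more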;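 note: 0% = DMSO with enzyme and 100% = substrate without enzyme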
Mot1-301 SUMO: blocks SUMOylation pathway, rescuing yeast Mot1-301 growth; S. cerevisiae Mot1-301 growth rescue, ATP luminescence, 38.5C; percent above DMSO median, 100 means doubled; growth rescue, % at 18.8 µM; 320,000 compounds, 1% hits;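 active = every valid replicate shows activation above 250% relative to neutral control wells; inactive = the rest, any valid replicate at or below 250%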;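 note: OY570 slx delta 5 strain wells were the positive control but not used for scaling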
NadD block: NadD (S. aureus) enzyme inhibition. inhibition, % at 20 µM. AID 602399. 360,000 compounds, 0.78% hits. purified NadD enzyme, colorimetric absorbance read-out; in the data active = inhibition above about 26%
Calb FLC: C. albicans growth modulation with fluconazole; C. albicans CaCi-2 (fluconazole-resistant clinical isolate) + fluconazole, Alamar Blue growth, 48 h; growth inhibition, % (test concentration not listed); 300,000 compounds, 0.57% hits; AID 1979;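 active = growth inhibition above about 58% in most replicates, limit read from the data, passing the limit was not always enough; inconclusive = exactly half the replicates above a set limit; inactive = most replicates below a set limit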;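 note: all wells also contain fluconazole at 8 µg/ml as a sub-toxic cotreatment; 0% = median of DMSO wells and 100% = median of geldanamycin control wells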
ATG4B inhibitor: inhibitors of human ATG4B cysteine protease. inhibition, % at 8.33 µM. Q9Y4P1. 340,000 compounds, 0.51% hits. ATG4B cleavage of LC3-PLA2, NBD-HPC fluorescence, 1 h; in the data active = inhibition above about 40%
Target sequence (Q9Y4P1 whole entry, looked up): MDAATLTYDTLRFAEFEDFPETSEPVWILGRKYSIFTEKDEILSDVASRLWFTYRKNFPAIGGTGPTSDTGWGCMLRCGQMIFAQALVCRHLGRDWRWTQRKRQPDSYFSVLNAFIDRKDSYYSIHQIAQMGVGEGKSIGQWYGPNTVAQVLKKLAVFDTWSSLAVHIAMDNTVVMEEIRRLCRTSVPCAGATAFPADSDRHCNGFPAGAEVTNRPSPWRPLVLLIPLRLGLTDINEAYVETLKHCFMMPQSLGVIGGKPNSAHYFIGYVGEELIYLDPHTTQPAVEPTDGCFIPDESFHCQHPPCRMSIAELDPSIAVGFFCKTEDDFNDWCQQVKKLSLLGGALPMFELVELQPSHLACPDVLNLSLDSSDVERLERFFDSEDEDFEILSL
NadD inh conf: confirmation of Staphylococcus aureus NadD inhibitors; shares compounds with NadD block; purified S. aureus NadD, colorimetric enzyme assay; inhibition, % at 20 µM; 2,000 compounds, 13% hits; AID 624309; in the data active = inhibition mostly above about 42%, no sharp cut-off; inactive = mostly below about 42%
An asterisk follows results filed as active; ? = inconclusive; / = no result shown. Sampled rows, rich in hits. Any-hit rate of the full collection: about 3.1%.

SMILES	FAS-TE inh	Mot1-301 SUMO	NadD block	Calb FLC	ATG4B inhibitor	NadD inh conf
Clc1ccccc1-c1ccc(/C=N/Nc2nncc(-c3ccccc3)n2)o1	-9.6	0.8	32.3*	0.6	-5.1	10.3
O=[N+]([O-])c1ccc(O)c(C=Nc2cccc3ccccc23)c1	-2.3	-4.2	3.7	10.4	15.1	/
Cc1cc(C(=O)O)ccc1-c1ccc(/C=C2\SC(=O)N(CC(=O)Nc3ccc4c(c3)OCO4)C2=O)o1	-35.2	7.8	48.4*	-16.6	/	9.2
O=C(CNc1ccc2c(c1)OCO2)N/N=C\c1cn(Cc2ccccc2)c2ccccc12	9.3	-5.1	36.7*	-22.6	36.3	18.6
COc1ccc(/C=N/OCC(=O)Nn2c(C)nc3ccccc3c2=O)cc1	-12.3	4.9	-0.9	-3.1	-9.6	/
Oc1ccc(C[C@H]2CNC(=S)N2CC2CCCN2C[C@H](Cc2ccc(O)cc2)N2C[C@H](Cc3ccc(O)cc3)N(CC3CCCCCC3)C2=S)cc1 (stereo not given in full)	-70.0	/	55.4*	/	/	40.8
CC(C)(C)[C@H]1CCC(=O)N([C@H](CN=[N+]=[N-])Cc2ccccc2)CC1	9.4	8.6	-4.2	-2.2	-7.5	/
Cc1cc2nc(-c3ccc(SCC(=O)N4CCc5ccccc54)nc3)[nH]c2cc1C	1.6	189.8	33.0*	-2.7	-24.1	3.8
CCOc1ccc(N(CC(=O)NCc2ccc(F)cc2)C(=O)CCC(=O)Nc2nccs2)cc1	1.9	15.2	3.5	3.0	-14.8	/
Cc1c(Cl)c(=O)n2c(=O)c(Cl)c(C)n12	-5.1	/	-3.5	8.1	-3.7	/
O=[N+]([O-])c1ccc(Cl)cc1N/N=C/c1ccncc1	0.3	-13.5	0.0	5.1	1.6	/
C=CCN1CCc2nc(N)sc2CC1	-11.4	/	30.3*	/	7.0	21.0
CS(=O)(=O)c1ccc(Sc2nc3ccccc3s2)c([N+](=O)[O-])c1	19.2	10.7	-4.9	2.3	-6.7	/
COc1ccc(OC)c(CCNC(=O)c2ccc3c(=O)[nH]c4c(C(=O)NC(C)C)sc(=S)n4c3c2)c1	32.8	-15.4	32.8*	-10.8	-10.3	13.3
O=C1NC[C@H](Cc2ccccc2)N(C[C@@H]2CCCN2C[C@H](Cc2ccccc2)N2C[C@H](Cc3ccc(O)cc3)N(CCc3ccccc3)C(=O)C2=O)C1=O	4.6	/	44.0*	/	/	48.9*
CN(CC(=O)NC(c1ccccc1)c1ccccc1)Cc1nc2ccccc2c(=O)[nH]1	0.0	-4.2	-2.3	2.6	-10.8	/
COc1ccc(C(=O)Nc2ccc(N3CCCC3)cc2)cc1	-10.2	-8.7	39.8*	3.3	-3.5	0.4
O=C(Nc1ccc2oc(-c3ccccc3)nc2c1)c1ccc2c(c1)OCCO2	10.4	5.6	-1.7	?	-1.6	/
O=C(C[n+]1ccc(C(=O)c2ccccc2)cc1)Nc1cccc([N+](=O)[O-])c1	19.4	/	-6.4	/	/	/
NC(=S)NNc1cccc2cccnc12	-5.3	97.2	33.8*	48.4	-1.6	17.9
Cc1cc(NS(=O)(=O)c2ccc(NC(=O)c3cc4c(=O)n5ccccc5nc4s3)cc2)nc(C)n1	-14.6	/	31.4*	1.7	-0.8	46.0
Cc1cc2oc(=O)cc(CN3CCc4ccccc43)c2cc1Cl	21.9	-23.9	32.2*	17.7	4.2	3.2
O=C(Nc1nc(-c2ccccc2)cs1)c1ccc(N2CCOCC2)c([N+](=O)[O-])c1	36.3	5.1	13.8	13.1	-15.8	/
O=C(/C=C/c1ccco1)c1ccc(NC(=O)C23CC4CC(CC(C4)C2)C3)cc1	4.5	-11.3	32.8*	-23.3	12.9	11.4
CC(=O)Nc1ccc(SCCN2CC[C@@H](C)CCC2=O)cc1	-11.3	8.1	-0.6	/	2.1	/
SMILES	FAS-TE inh	Mot1-301 SUMO	NadD block	Calb FLC	ATG4B inhibitor	NadD inh conf
CCC(=O)Nc1cc2c3c(c1)CCC(=O)N3CCC2	-4.2	-5.3	1.7	11.8	-7.0	/
Cc1cc2nc(-c3ccc(SCC(=O)Nc4ccc(S(=O)(=O)NC5CC5)cc4)nc3)[nH]c2cc1C	-6.8	-5.3	40.3*	0.0	1.1	43.5
O=C1C2C(c3cccc(/C=C/c4ccccc4)c3)CC=CC2C(c2ccc3ccccc3c2)N1Cc1ccccc1 (stereo not given)	33.6	41.7	31.8*	-1.4	-12.8	7.6
O=C(N/N=C/c1sc(N2CCOCC2)nc1-c1ccccc1)c1ccccc1Cl	3.9	-3.1	-1.1	?	-4.0	/
C=CCn1c(SCC(=O)NCC2CCCO2)nc2scc(-c3ccco3)c2c1=O (stereo not given)	2.4	-1.2	4.8	23.8	-3.3	/
CC(C)N(C(=O)Cn1cnc2cc([N+](=O)[O-])ccc2c1=O)C(C)C	/	-4.0	/	-0.3	/	/
